# Laboratory results taken from the supplement of paper PMC9337992.
# ± gives the standard deviation of the averaged measurements.
# System: MDAMB231
# Experiment: cell proliferation (confluence) relative to DMSO control; higher = less growth inhibition
# Details: 5 uM; 6 d
# Description: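 Epigenetic chemical probe screen: 15 TNBC cell lines, 500 cells per well in 384-well plates, treated with 5 uM of each of 36 SGC probes for 6 d. Confluency was imaged by IncuCyte ZOOM and normalised to DMSO control wells. Four replicate wells per compound.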
row,Compound,cell proliferation [%]
1,COc1cc(-c2cn(C)c(=O)c3cnccc23)c(OC)cc1CN(C)C,96.6 ± 1.5
2,O=C(/C=C/N1C[C@H]2C[C@@H]1CN2c1ccccn1)c1ccccc1O,99.17 ± 0.39
3,COc1ccccc1C(=O)Nc1cc2c(cc1N1CCCC1)n(C)c(=O)n2C,91.8 ± 5.7
4,CCCOc1ccn2c(C(C)=O)cc(-c3ccccc3S(C)(=O)=O)c2c1,96.7 ± 2.7
5,CC(C)N(CCCNC(=O)Nc1ccc(C(C)(C)C)cc1)C[C@H]1O[C@@H](n2cc(Br)c3c(N)ncnc32)[C@H](O)[C@@H]1O,99.63 ± 0.16
6,CCn1cc(-c2cccc(C(F)(F)F)c2)c2sc(C(=N)NC3CCS(=O)(=O)CC3)cc2c1=O,89.7 ± 4
7,CC[C@H](C)n1cc(C)c2c(C(=O)NCc3c(C)cc(C)[nH]c3=O)cc(-c3ccc(N4CCNCC4)nc3)cc21,98.5 ± 1.6
8,Clc1cc2c(NC3CCCC3)nnc(-c3ccncc3)c2cc1Cl,98.72 ± 0.35
9,CC(C)Oc1ccc(-c2c[nH]cc2CN(C)CCO)cc1,86.1 ± 7.1
10,COc1ccccc1S(=O)(=O)Nc1ccc2c(c1)CN(C)C(=O)N2,67.9 ± 8.3
11,COc1c(C)cc(NC(=O)c2nn(Cc3ccc(F)cc3)c3c2CN(C(=O)c2ccc[nH]2)C[C@]3(C)C(N)=O)cc1C,95.7 ± 2.2
12,CCCc1cc(C)[nH]c(=O)c1CNC(=O)c1cc(-c2ccc(N3CCN(C(C)C)CC3)nc2)cc2c1cnn2C(C)C,57.1 ± 6.4
13,CCC(=O)N1CCOc2c(cc(-c3ccc(OC)c(OC)c3)cc2OC[C@H]2CCCN(C)C2)C1,79.2 ± 5.1
14,Cn1cc(CCn2cnc(-c3cnn(C)c3)c2-c2ccc(C#N)cc2)cn1,96.4 ± 3.1
15,CCCc1cc(C)[nH]c(=O)c1CNC(=O)c1cc(-c2ccnc(N3CCN(C)CC3)c2)cc2c1cnn2C(C)C,99.683 ± 0.051
16,O=C(c1ccc(C(=O)N2CCC(N3CCCC3)CC2)c(Nc2ccccc2)c1)N1CCC(N2CCCC2)CC1,99.13 ± 0.17

row,Compound,cell proliferation [%]
1,CC(C)Oc1ccc(-c2c[nH]cc2CN(C)CCN)cc1,46.8 ± 5.9
2,COc1cc(C#N)ccc1S(=O)(=O)Nc1ccc2c(c1)cc(C)c(=O)n2C,95.9 ± 4.5
3,O=C([C@@H](Cc1cccc(C(F)(F)F)c1)NS(=O)(=O)c1cc(F)c2c(c1)CCNC2)N1CCCC1,87 ± 14
4,CN(C)[C@H]1CN(C2CCc3cccc(F)c32)C[C@@H]1c1ccc(N2CCN(S(C)(=O)=O)CC2)cc1 (some centres not stated),99.19 ± 0.27
5,COc1cc2c(cc1OCCCN1CCCC1)N=C(N)C21CCC1,96 ± 1.6
6,CCOC(=O)CCNc1cc(N2CCc3ccccc3CC2)nc(-c2cccnc2)n1,98.88 ± 0.33
7,Cc1nnc2c3ccccc3c(N[C@@H](C)[C@H](c3ccccc3)N(C)C)nn12 [L-moses],88.6 ± 8.2
8,COc1cc2c(NC3CCN(C(C)C)CC3)nc(C3CCCCC3)nc2cc1OCCCN1CCCC1,99.05 ± 0.52
9,O=C(NC[C@H](O)CN1CCc2ccccc2C1)c1ccnc(NC2CCC2)c1,45 ± 5.1
10,O=C(NCC(=O)N1CCCC1)Nc1ccc2cnccc2c1,81.5 ± 7.2
11,Cc1cc(=O)n(C)c2cc(N3C(=O)CC[C@H](NS(=O)(=O)CC(C)C)[C@H]3c3ccc(Cl)cc3)ccc12,95.9 ± 3.5
12,CCCc1cc(C)n(C)c(=O)c1CN(C)C(=O)c1cc(-c2ccc(N3CCN(C(C)C)CC3)nc2)cc2c1cnn2C(C)C,99.29 ± 0.32
13,CCOC(=O)CCNc1cc(N2CCc3ccccc3CC2)nc(-c2ccccn2)n1,31.7 ± 7.8
14,COc1ccc(CCc2nc3cc(-c4c(C)noc4C)ccc3n2C[C@H](C)N2CCOCC2)cc1Cl,90.9 ± 1.5
15,CCN(C(=O)CO)[C@H]1CN(/C(=N\C#N)Nc2cccc(OC(F)F)c2)N=C1c1ccc(Cl)c(Cl)c1,98.31 ± 0.72
16,CNCCN1CCC(OCc2ccccc2)CC1,82 ± 5.4
